Screens from PubChem.
ClpP mod = qHTS Assay for Activators of ClpP | ATP-dependent Clp protease proteolytic subunit (Bacillus subtilis (strain 168)), P80244 | purified B. subtilis ClpP, FRET peptide cleavage, 20 min | Potency, µM (doses to about 57.5 µM) | 340,000 compounds, 1.9% hits; active means well fitted falling curve with a large enough effect; inconclusive means small, poorly fitted or top-dose-only effect; inactive means no such curve, though single readings can be large or run the other way; further: the source files actives as falling curves though it sought activators and does not explain the sign; nearly all actives have a fitted effect of over 65% in size
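FRET quenching reversal measured ClpP activation: 10 microg/mL B. subtilis ClpP at pH 8 with the FRET-FV decapeptide, read at 430 nm after 320 nm excitation. The 20-min minus 0-min signal was scaled between DMSO/no-enzyme wells and ADEP (5.8 microM final).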
CBFb RUNX1 block = blocks binding between human CBF-beta and RUNX1; Q01196+Q13951; AlphaScreen CBFb-His/RUNX1-biotin binding, biochemical; Potency, µM (doses to about 59.8 µM), usual class: inhibitors; 230,000 tested, under 10 active
Target sequence (Q01196 whole entry, looked up): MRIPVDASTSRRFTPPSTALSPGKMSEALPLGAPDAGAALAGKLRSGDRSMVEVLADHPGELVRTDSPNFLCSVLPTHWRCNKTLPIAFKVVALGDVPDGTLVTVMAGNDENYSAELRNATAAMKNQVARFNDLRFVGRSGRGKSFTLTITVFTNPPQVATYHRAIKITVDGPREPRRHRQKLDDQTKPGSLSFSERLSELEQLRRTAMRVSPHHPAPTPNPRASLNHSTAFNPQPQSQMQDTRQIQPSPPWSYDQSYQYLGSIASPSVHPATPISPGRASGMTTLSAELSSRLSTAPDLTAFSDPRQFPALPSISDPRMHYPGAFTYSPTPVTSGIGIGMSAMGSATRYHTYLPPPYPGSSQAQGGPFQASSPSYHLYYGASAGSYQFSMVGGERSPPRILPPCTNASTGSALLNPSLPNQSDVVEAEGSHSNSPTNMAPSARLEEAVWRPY
Target sequence (Q13951 whole entry, looked up): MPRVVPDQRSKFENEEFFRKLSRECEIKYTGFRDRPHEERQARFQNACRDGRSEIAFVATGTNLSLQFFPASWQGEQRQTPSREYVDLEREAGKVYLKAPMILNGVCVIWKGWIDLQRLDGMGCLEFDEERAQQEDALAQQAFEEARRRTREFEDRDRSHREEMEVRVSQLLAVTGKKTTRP
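Compounds were screened at multiple concentrations against a preformed CBF-beta(His)/RUNX1(biotin) complex (30 nM of each) for 15 min at room temperature, followed by 90 min with nickel and streptavidin beads and AlphaScreen reading.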
Apoferritin bind = candidate novel general anesthetic via apoferritin binding; P02791; 350,000 compounds, 0.074% hits; apoferritin/1-aminoanthracene competitive binding, fluorescence; AID 485281; Potency, µM (highest dose often 77.5 µM), hits mostly inhibitors; further: nearly all actives have a fitted effect of over 20% in size
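Horse-spleen apoferritin (10 uM) in 50% saturated 1-aminoanthracene in PBS was incubated 10 min at room temperature with compound. Fluorescence (ex 380, em 535 nm) was normalized to free and bound 1-AMA, with concentration-response fitted by a four-parameter Hill equation.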
GRP78 ERSR act = induces the endoplasmic reticulum stress response in human glioma cells | U87-MG GRP78 promoter luciferase reporter, 16 h | Potency, µM, actives largely listed as activators | 420,000 compounds, 0.02% hits; further: series mostly up to about 76 µM; nearly all actives have a fitted effect of over 35% in size
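Stably transfected U87-MG human glioma cells carrying a GRP78-based luminescent sensor were seeded at 1000 cells/well, pin-dosed with compounds and incubated 16 h. Luciferase reagent was then added, and end-point luminescence was read after 10 min at room temperature.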
N370S GC = N370S glucocerebrosidase modulation, Gaucher chaperone candidate; P04062; N370S GC spleen homogenate, 4MU-glucoside fluorescence; Potency, µM (titrated, usually from 59.4 µM), usual class: inhibitors; 330,000 compounds, 0.092% hits
a7 integrin act = activates integrin-mediated alleviation for muscular dystrophy. alpha7betagal myoblasts, beta-gal FDG fluorescence, 48 h. Potency, µM (doses to about 38.3 µM), hits mostly activators. 350,000 compounds, 0.064% hits; further: nearly all actives have a fitted effect of over 60% in size
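Alpha7betagal+/- myoblasts (passage 13) were plated 16-24 hr, then exposed to compounds (1:260 dilution of DMSO stock) for 48 hours at 37C. After MPER lysis, β-galactosidase reporter activity was read as FDG fluorescence (ex 480/em 540) after 30 minutes.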
A number is an active result; . = inactive; ? = inconclusive; / = not tested or not shown; ! = a repeat was not active; [ ] = remark or other dose. This is one part of a sample in which hits are shown more often than they occur. Unless noted, the call rests on the fitted dose curve; in most records, active means well fitted curve in the direction sought with a large enough effect; inconclusive means small, poorly fitted or top-dose-only effect, or another doubt; inactive means no such curve, though single readings can be large; an effect the other way counts as inactive or inconclusive.

SMILES	ClpP mod	CBFb RUNX1 block	Apoferritin bind	GRP78 ERSR act	N370S GC	a7 integrin act
Cc1ccc(S(=O)(=O)NNC(=S)Nc2ccc(Cl)cc2)cc1	28µM	.	.	.	.	.
CN(C(=O)COc1ncnc2ccccc12)C1CCCCC1	22µM	/	/	.	/	.
Clc1ccc(OCCn2c(-c3ccco3)nc3ccccc32)cc1	?	.	.	.	/	.
Cc1ccc(S(=O)(=O)Nc2ccc(C(=O)N3CCCC3)cc2)cc1	.	/	.	.	.	.
CCOc1ccc(S(=O)(=O)NCC2CCCO2)c2cccnc12 (stereo not drawn)	39.8µM	.	.	.	.	.
COc1ccc(-c2nc(C#N)c(N3CCc4ccccc4C3)o2)cc1OC	?	?	.	.	.	.
CCCCC(C(=O)N/N=C/c1ccccn1)C(=O)N/N=C/c1ccccn1	/	.	.	.	.	.
CSc1ccc(C(=O)N2CCc3c(cnc(C)c3CNC(=O)c3cncs3)C2)cc1	/	/	/	.	/	/
O=C(NCCCCc1ccccc1)C12CN(Cc3ccccc3)CC1C(c1ccc([N+](=O)[O-])cc1)=NO2 (stereo not drawn)	.	?	.	.	10µM	.
CCOC(=O)CNc1c(-c2ccc(F)cc2)nc2cnccn12	25µM	.	.	.	.	.
Cc1ncc2c(c1CNC(=O)c1cncs1)CCN(C(=O)c1cc(F)c(F)cc1F)C2	/	/	/	.	/	/
CC(=O)c1ccc(-c2ccc3c4c(ccc3c2)OC(CNC(=O)[C@@H]2CCCN2C(C)=O)C4)s1 (stereo partly drawn)	/	/	/	.	/	/
CCOc1ccc2[nH]c3c(NCCN(CC)CC)ncnc3c2c1	.	/	.	.	.	?
COc1ccc(N2CCN(C(=O)Cn3c(-c4cccs4)cc4ccccc43)CC2)cc1	32µM	/	.	.	/	/
CC(=O)COc1cc(C)cc2oc(=O)c(C)c(C)c12	?	.	.	.	.	.
CCCSc1nc2c(cnn2-c2ccccc2)c(=O)n1N	/	.	.	.	.	.
COc1cc(-c2ccc(Cl)cn2)cc2c1OCCN(C(=O)c1ccccc1-n1cccn1)C2	/	/	/	.	/	/
C=CCn1c(N)c(C(=O)NCC2CCCO2)c2nc3ccccc3nc21 (stereo not drawn)	8.91µM	?	.	.	.	.
CC(=O)Nc1sc2c(c1C(c1cccc(Cl)c1)N1CCN(CCO)CC1)CCCC2 (stereo not drawn)	.	.	.	.	18µM	.
COc1cc(NC(=O)Cc2ccc(OC)c(S(=O)(=O)N3CCOCC3)c2)c(OC)cc1Cl	/	/	.	.	.	.
Cc1ccc2nc(SCC(=O)NCC3Cc4cccc(-c5nc(C)cnc5C)c4O3)[nH]c2c1 (stereo not drawn)	/	/	/	.	/	/
CCC(O)(C(=O)Nc1ccccc1C(F)(F)F)c1ccccc1OC (stereo not drawn)	.	/	/	.	/	.
O=C(NCCc1ccccc1)c1cc2ccccc2oc1=O	.	/	.	.	.	.
O=c1oc2ccccc2cc1-c1csc(Cc2nc(-c3ccc(Cl)cc3)cs2)n1	.	.	.	.	.	.
COc1cc(Cl)c(C)cc1NC(=O)CCc1c(C)nc2c3cccnc3nn2c1C	25µM	/	.	.	/	/
SMILES	ClpP mod	CBFb RUNX1 block	Apoferritin bind	GRP78 ERSR act	N370S GC	a7 integrin act
Cc1cc(NCCO)c2cc(O)ccc2n1	15.8µM	.	.	.	?	.
CC(C)(C)NC(=O)NC(=O)CSc1ccc(S(=O)(=O)N2CCOCC2)cn1	.	/	/	.	/	?
O=C(Nc1ccc(-c2nc3ccccc3[nH]2)cc1)c1ccc(N2C(=O)CCC2=O)cc1	22µM	.	.	.	.	.
CNc1nnc(SCC(=O)c2cc(C)n(C3CC3)c2C)s1	.	/	/	.	/	13µM
O=C(COc1ccccc1C(=O)Nc1ccccc1)Nc1cccc(Br)c1	.	/	/	.	/	/
Cc1cnc2ccc3ccccc3c2c1C	.	/	/	.	/	/
CCc1ccc(-c2cc(C)no2)cc1S(=O)(=O)Nc1ccc(C)cn1	32µM!	/	.	.	.	.
C/C(CC(=O)Nc1c(Cl)cccc1C(F)(F)F)=N\NC(=O)c1cnccn1	.	/	/	.	/	.
Cn1c2ccccc2c2cc(C(=O)N3CCOc4ccc(C(C)(O)CCn5cccn5)cc4C3)ccc21 (stereo not drawn)	/	/	/	.	/	/
CCOC(=O)c1cnn2c(C)cc(-c3ccc(F)cc3)nc12	28µM	.	.	.	.	.
Cc1onc(-c2c(F)cccc2Cl)c1C(=O)Nc1nnc(-c2ccccc2)s1	31.6µM	.	.	.	.	.
C(C#CCCCCCCCCC[n+]1ccccc1)#CCCCCCCCCC[n+]1ccccc1	/	/	.	.	11µM	.
CCOC(=O)N1CCN(/[N+]([O-])=N/OCOC)CC1	/	/	/	.	/	/
COc1ccc(/C=C/c2nccc3ccccc23)cc1OC	.	/	/	.	/	/
Cc1nnc(NC(=O)c2sc3ccccc3c2Cl)s1	.	.	.	.	.	.
NC(=O)C1CCCN(Cc2ccc3c(c2)CN(Cc2cn[nH]c2-c2ccc(F)cc2)CCO3)C1 (stereo not drawn)	/	/	/	.	/	/
CCOc1ccccc1NC(=O)COC(=O)c1cc(C(=O)OC)cc([N+](=O)[O-])c1	.	.	.	.	.	?
CCN(CC)CCCN(Cc1cc2cc3c(cc2[nH]c1=O)OCO3)C(=O)Nc1ccccc1OC	32µM	.	.	.	.	.
COc1ccc(-c2nc3c(c(=O)[nH]c(=O)n3Cc3ccccc3)n2Cc2ccccc2)cc1	28µM	.	.	.	?	.
Cc1ccc(CNc2nc(CN3CCSCC3)nc3ccccc23)o1	/	/	/	.	/	/
COC(=O)C1CCN(C(=O)COC(=O)Cc2c[nH]c3ccccc23)CC1	32µM	.	.	.	.	.
CNS(=O)(=O)c1cccc(C(=O)OCC(=O)Nc2ccc(-c3nc4ccc(C)cc4s3)cc2)c1	/	.	.	.	.	.
Cc1ccc(-c2csc3ncnc(-n4cnc5ccccc54)c23)cc1	28µM	.	.	.	.	.
COc1ccc2[nH]c(C(=O)O)c(CCC(=O)O)c2c1	20µM	.	.	.	.	.
Cc1ccc(-n2nc(CO)c(C(=O)NCc3ccccn3)n2)cc1C	.	/	.	.	/	/
CCOC(=O)c1cnc2c(ccc3ccccc32)c1NCCN(C)C	.	/	.	.	.	.
O=C(NCC1Cc2cccc(-c3nccs3)c2O1)c1ccnc(Cl)c1 (stereo not drawn)	/	/	/	.	/	/
COC(=O)c1cc2c(C)nn(-c3ccccc3)c2s1	32µM	.	.	.	.	.
Cc1cc2nnc(SC(C)C#N)n2c2ccccc12 (stereo not drawn)	.	.	.	.	.	.
